Among the data in the supplement of paper PMC8773631 are cell viability values, retold here.

Each structure is given as a SMILES string. Counter-ions that a name gives are not always drawn. ± gives the uncertainty stated by the source.

What is called cell viability is a read-out of living cells in per cent, often relative to untreated cells.

This assay relates to NCC-MFS5-C1. Description: cell viability relative to DMSO control; higher = less growth inhibition. To be noted: 10 µM; treatment time: 3 days. As for the experimental part:
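NCC-MFS5-C1 myxofibrosarcoma cells (1x10^4 per well, 384-well) were treated on day 2 with 10 µM of each drug. On day 5, viability was read by CCK-8 absorbance at 450 nm and normalised to the DMSO control (%), n = 2.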
In the case of `CCc1c2c(nc3ccc(OC(=O)N4CCC(N5CCCCC5)CC4)cc13)-c1cc3c(c(=O)n1C2)COC(=O)[C@]3(O)CC` [Irinotecan HCl Trihydrate], the cell viability is 64.1 ± 2.3%.
The value for `Cc1nc(Nc2ncc(C(=O)Nc3c(C)cccc3Cl)s2)cc(N2CCN(CCO)CC2)n1` [Dasatinib Monohydrate] was 60.9 ± 3.2%; that for `C/C(=C\c1csc(C)n1)[C@@H]1C[C@@H]2O[C@]2(C)CCC[C@H](C)[C@H](O)[C@@H](C)C(=O)C(C)(C)[C@@H](O)CC(=O)N1` was 51.24 ± 0.45%; that for `CC(C)(C#N)c1cc(Cn2cncn2)cc(C(C)(C)C#N)c1` [Anastrozole] was 83.5 ± 5.1%.
The result for `Nc1nc2[nH]cc(CCc3ccc(C(=O)N[C@@H](CCC(=O)O)C(=O)O)cc3)c2c(=O)[nH]1` [Pemetrexed Disodium Hydrate] reads 80.7 ± 2.4%; that for `COc1cc(Nc2c(C#N)cnc3cc(OCCCN4CCN(C)CC4)c(OC)cc23)c(Cl)cc1Cl` [Bosutinib (SKI-606)], 22.1 ± 0.85%; that for `O=C(CCCCCCC(=O)Nc1ccccc1)NO` [Vorinostat (SAHA, MK0683)], 34.5 ± 7.2%.
The result for `CCCS(=O)(=O)Nc1ccc(F)c(C(=O)c2c[nH]c3ncc(-c4ccc(Cl)cc4)cc23)c1F` [Vemurafenib (PLX4032, RG7204)] reads 76 ± 3.5%; that for `CCCCC1C(=O)N(c2ccccc2)N(c2ccccc2)C1=O` [Phenylbutazone], 72.5 ± 5.7%; that for `Nc1nnc(-c2cccc(Cl)c2Cl)c(N)n1` [Lamotrigine], 90 ± 4.7%.
As to `CC1=C(CC(=O)O)c2cc(F)ccc2/C1=C\c1ccc([S+](C)[O-])cc1` (stereo not given) [Sulindac], the cell viability turned out to be 103.76 ± 0.032%.
The value for `CO[C@H]1C[C@@H]2CC[C@@H](C)[C@@](O)(O2)C(=O)C(=O)N2CCCC[C@H]2C(=O)O[C@H]([C@H](C)C[C@@H]2CC[C@@H](OCCO)[C@H](OC)C2)CC(=O)[C@H](C)/C=C(\C)[C@@H](O)[C@@H](OC)C(=O)[C@H](C)C[C@H](C)/C=C/C=C/C=C/1C` [Everolimus (RAD001)] was 64.9 ± 4.7%; that for `COc1cccc2c1C(=O)c1c(O)c3c(c(O)c1C2=O)C[C@@](O)(C(=O)CO)C[C@@H]3O[C@H]1C[C@H](N)[C@@H](O)[C@H](C)O1` [Epirubicin HCl] was 45.5 ± 1%.
As to `O=C(O)C(=O)O.[NH-][C@@H]1CCCC[C@H]1[NH-].[Pt+2]` [Oxaliplatin], the cell viability turned out to be 72.7 ± 2.5%.
The value for `CNC(=O)c1ccc(-c2cnc3ncc(Cc4ccc5ncccc5c4)n3n2)cc1F` was 80.9 ± 7.9%; that for `CO[C@H](C(=O)[C@@H](O)[C@@H](C)O)[C@@H]1Cc2cc3cc(O[C@H]4C[C@@H](O[C@H]5C[C@@H](O)[C@H](O)[C@@H](C)O5)[C@H](O)[C@@H](C)O4)c(C)c(O)c3c(O)c2C(=O)[C@H]1O[C@H]1C[C@@H](O[C@H]2C[C@@H](O[C@H]3C[C@](C)(O)[C@H](O)[C@@H](C)O3)[C@H](O)[C@@H](C)O2)[C@H](O)[C@@H](C)O1` [Mithramycin A] was 97.4 ± 4%; that for `CCC[C@@H]1C[C@@H](C(=O)N[C@@H]([C@H]2O[C@H](SC)[C@H](O)[C@@H](O)[C@H]2O)[C@@H](C)O)N(C)C1` [Lincomycin HCl] was 80.5 ± 9.3%.
The result for `COc1ccc(/C=C/C(=O)Nc2ccccc2C(=O)O)cc1OC` [Tranilast] reads 80.2 ± 2.5%; that for `CCC(C)n1ncn(-c2ccc(N3CCN(c4ccc(OCC5COC(Cn6cncn6)(c6ccc(Cl)cc6Cl)O5)cc4)CC3)cc2)c1=O` (stereo not given) [Itraconazole], 77.7 ± 15%; that for `COc1nc(N)nc2c1ncn2[C@@H]1O[C@H](CO)[C@@H](O)[C@@H]1O` [Nelarabine], 102 ± 3.3%.
The result for `NCC(=O)CCC(=O)O` [5-Aminolevulinic acid HCl] reads 85.7 ± 2.2%; that for `Cc1ccc(NC(=O)c2ccc(CN3CCN(C)CC3)cc2)cc1Nc1nccc(-c2cccnc2)n1` [Imatinib (STI571)], 72.9 ± 3.3%; that for `Cc1ccc(Nc2nccc(N(C)c3ccc4c(C)n(C)nc4c3)n2)cc1S(N)(=O)=O`, 61 ± 11%.
For the molecule `O=S(=O)(O)CCS` [Mesna], the cell viability was determined as 76.99 ± 0.32%.
The value for `CO[C@H]1C[C@@H]2CC[C@@H](C)[C@@](O)(O2)C(=O)C(=O)N2CCCC[C@H]2C(=O)O[C@H]([C@H](C)C[C@@H]2CC[C@@H](OC(=O)C(C)(CO)CO)[C@H](OC)C2)CC(=O)[C@H](C)/C=C(\C)[C@@H](O)[C@@H](OC)C(=O)[C@H](C)C[C@H](C)/C=C/C=C/C=C/1C` was 52.2 ± 7.9%.
Turning to `O=C(c1cc(Cc2n[nH]c(=O)c3ccccc23)ccc1F)N1CCN(C(=O)C2CC2)CC1`, the cell viability is 78 ± 9.1%.
In the case of `Cc1c2oc3c(C)ccc(C(=O)N[C@@H]4C(=O)N[C@H](C(C)C)C(=O)N5CCC[C@H]5C(=O)N(C)CC(=O)N(C)[C@@H](C(C)C)C(=O)O[C@@H]4C)c3nc-2c(C(=O)N[C@@H]2C(=O)N[C@H](C(C)C)C(=O)N3CCC[C@H]3C(=O)N(C)CC(=O)N(C)[C@@H](C(C)C)C(=O)O[C@@H]2C)c(N)c1=O` [Actinomycin D], the cell viability was determined as 40.2 ± 2.1%.
In the case of `COc1cc2nccc(Oc3ccc(NC(=O)C4(C(=O)Nc5ccc(F)cc5)CC4)cc3)c2cc1OC`, the cell viability was 93.8 ± 6.7%.
Turning to `CC(C)C(=O)Nc1ccc([N+](=O)[O-])c(C(F)(F)F)c1` [Flutamide], the cell viability was found to be 78.3 ± 6%.
For the molecule `Nc1nc2[nH]cnc2c(=S)[nH]1` [Thioguanine], the cell viability is 90.3 ± 0.61%.
As to `CCN1CCN(Cc2ccc(Nc3ncc(F)c(-c4cc(F)c5nc(C)n(C(C)C)c5c4)n3)nc2)CC1` [Abemaciclib mesylate], the cell viability was 84.2 ± 9%.
The value for `Cc1nc(Nc2ncc(C(=O)Nc3c(C)cccc3Cl)s2)cc(N2CCN(CCO)CC2)n1` [Dasatinib] was 55.3 ± 5.5%; that for `CNC(=O)c1cc(Oc2ccc(NC(=O)Nc3ccc(Cl)c(C(F)(F)F)c3)cc2)ccn1` [Sorafenib Tosylate] was 45.3 ± 1.9%; that for `C=CC(=O)Nc1cccc(Nc2nc(Nc3ccc(N4CCN(C(C)=O)CC4)cc3OC)ncc2C(F)(F)F)c1` [Rociletinib (CO-1686, AVL-301)] was 54.97 ± 0.41%.
The value for `CS(=O)(=O)c1ccc(C(=O)Nc2ccc(Cl)c(-c3ccccn3)c2)c(Cl)c1` [Vismodegib (GDC-0449)] was 70.2 ± 7.4%; that for `CC[C@H]1OC(=O)[C@H](C)[C@@H](O[C@H]2C[C@@](C)(OC)[C@@H](O)[C@H](C)O2)[C@H](C)[C@@H](O[C@@H]2O[C@H](C)C[C@H](N(C)C)[C@H]2O)[C@](C)(O)C[C@@H](C)CN(C)[C@H](C)[C@@H](O)[C@]1(C)O` [Azithromycin] was 69.4 ± 0.75%; that for `COc1c2ccoc2cc2oc(=O)ccc12` [Bergapten] was 105 ± 18%.
The value for `Cc1ccc(C(=O)Nc2ccc(CN3CCN(C)CC3)c(C(F)(F)F)c2)cc1C#Cc1cnc2cccnn12` was -2.74 ± 0.27%; that for `C=C1c2cccc(O)c2C(O)=C2C(=O)[C@]3(O)C(O)=C(C(N)=O)C(=O)[C@@H](N(C)C)[C@@H]3[C@@H](O)[C@H]12` [Methacycline HCl] was 92.3 ± 5.3%.
Turning to `Cc1ccc(F)c(NC(=O)Nc2ccc(-c3cccc4[nH]nc(N)c34)cc2)c1` [Linifanib (ABT-869)], the cell viability was 46.3 ± 12%.
